Experimental findings from PubChem BioAssay (NCATS) are described below.

Assay [1] can be described thus: OV-KATE Cancer Cell Toxicity qHTS against the NCATS CANVASS Library (AID 1347345). In short, it runs like this:
(§1)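 Bortezomib titration and single-dose wells served as plate controls. Test compounds, 11 points, acted on 1000 cells/well for 72 h at 37 degrees C; CellTiter-Glo luminescence quantified remaining viable cells.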

A short description of assay [2]: OV-SAHO Cancer Cell Toxicity qHTS against the NCATS CANVASS Library (AID 1347348). Note: series mostly up to about 38 µM; nearly all actives have a fitted effect of over 55% in size. In short, it runs like this:
as §1
(Quantitative high-throughput screening tests each substance at several concentrations.)

Assay [3] in a line: Panc-1005 Cancer Cell Toxicity qHTS against the NCATS CANVASS Library (AID 1347349). Note: series mostly up to about 38 µM; nearly all actives have a fitted effect of over 60% in size. In short, it runs like this:
as §1

Assay [4] is described as follows: SW1088 Cancer Cell Toxicity qHTS against the NCATS CANVASS Library (AID 1347350). Note: nearly all actives have a fitted effect of over 75% in size. The procedure, abridged:
as §1

Assay [5] in a line: U-118MG Cancer Cell Toxicity qHTS against the NCATS CANVASS Library (AID 1347351). In short, it runs like this:
as §1

The nature of assay [6]: COV-362 Cancer Cell Toxicity qHTS against the NCATS CANVASS Library (AID 1347352). Note: series mostly up to about 38 µM. The procedure, abridged:
(§2)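 First, 1000 cells go into each well and rest for 4 hours. Next, an 11-point dilution range is pinned in. Plates then incubate 72 hours before CellTiter-Glo addition and luminescence reading.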

The nature of assay [7]: A2780 Cisplatin Sensitive Ovarian Cancer Cell Toxicity qHTS against the NCATS CANVASS Library (AID 1347353). Note: nearly all actives have a fitted effect of over 60% in size. The procedure, abridged: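 Cells are plated at 750 per well and rest for 4 hours. Compounds are added across eleven concentrations, and incubated 72 hours before ATP is quantified by luminescence.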
Assay [8] is described as follows: UWB1.289-WTBRCA1 Cancer Cell Toxicity qHTS against the NCATS CANVASS Library (AID 1347354). In short, it runs like this: as §2
A short description of assay [9]: HEK293 24hr Apoptosis Induction qHTS against the NCATS CANVASS Library (AID 1347359). In short, it runs like this: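 HEK293 cells (500/well, DMEM + 10% FBS) were exposed to compounds in an 11-point series for 24 hours at 37 degrees C, then caspase-3/7 activity was read by Caspase-Glo DEVD luciferase luminescence after 15 min.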
Assay [10] in a line: SDT Cancer Cell Toxicity qHTS against the NCATS CANVASS Library (AID 1347365). Note: nearly all actives have a fitted effect of over 60% in size. In short, it runs like this: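 Cytotoxicity is measured from cellular ATP: compounds in an 11-point concentration series are pinned onto SDT cells, incubated 72 hr at 37C, then CellTiterGlo is added and luminescence read.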
A short description of assay [11]: KB-3-1 Cancer Cell Toxicity qHTS against the NCATS CANVASS Library (AID 1347366). Note: nearly all actives have a fitted effect of over 75% in size. In short, it runs like this:
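Seed KB-3-1 cells at 500/well in DMEM with 10% FBS, add compounds, incubate 72 hr at 37C and 5% CO2, then add CellTiter-Glo and read luminescence after 10 minutes.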

Assay [12] can be described thus: qHTS for ATAD5 Agonist screened against the NCATS CANVASS Library (AID 1347367).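 Note: luciferase reporter driven by ATAD5 which rises upon DNA damage.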 The procedure, abridged: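 Step one plated reporter cells and let them acclimate 5hr. Step two pinned compounds with MMS as positive and 0.46% DMSO as negative control. After 16hr incubation, fluorescence viability then luminescence were read.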
Assay [13] is described as follows: G06 Cancer Cell Toxicity qHTS against the NCATS CANVASS Library (AID 1347368). Note: nearly all actives have a fitted effect of over 60% in size. Note: potency is the fitted concentration of half-maximal effect. In short, it runs like this:
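Cells were plated at 500 per well, then compounds were added over an 11-point range. After 72 hr at 37C, CellTiterGlo was added and luminescence measured as ATP content.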

The nature of assay [14]: DH5-alpha competent E. coli microbial cell viability qHTS against the NCATS CANVASS Library (AID 1347377). As to conditions: outcome: dose series up to 46.1 µM unless noted. The procedure, abridged:
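Bacteria were dispensed at 0.2 OD, then compounds were pin-transferred. Plates were incubated overnight at 37C, after which BacTiter-Glo was added and luminescence measured 20 min later.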

Assay [15] is described as follows: qHTS for H2AX Agonists against the NCATS CANVASS Library (AID 1347378).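 Note: phospho-H2AX S139 level in CHO-K1 lysates by TR-FRET emission ratio.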 In short, it runs like this:
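Following overnight seeding, CHO-K1 cells are incubated with a concentration series of compound for 3 hr at 37C (final DMSO 0.76%). Cells are then lysed, detection antibodies added, and emission ratio 665/620 nm recorded after 24 hr at room temperature.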

Assay [16] in a line: Inflammasome Signaling qHTS Counterscreen: IL-1-beta AlphaLISA counterscreen against the NCATS CANVASS Library (AID 1347381).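 Note: cell-free check with purified IL-1β in medium and no THP-1 cells; series mostly up to about 57 µM.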 In short, it runs like this: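 Purified IL-1-beta (4 pg/well) + compound, 11-pt conc. series; acceptor beads 6 ug/mL + biotin-Ab 0.6 nM final, 1 h RT; SA-donor 24 ug/ml final, 30 min dark RT; read ex 680/em 615.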
A short description of assay [17]: qHTS assay for small molecule disruptors of mitochondrial membrane potential screened against the NCATS CANVASS Library (AID 1347389). The procedure, abridged:
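Mitochondrial depolarization in HepG2 cells is scored as a falling aggregate-to-monomer fluorescence ratio after 1 hr compound exposure and 30 min staining with Mito-MPS dye at 37C, each compound tested as an 11-point titration.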

Assay [18] is described as follows: qHTS for inhibitors of ER calcium dysfunction: SERCaMP assay screened against the NCATS CANVASS Library (AID 1347393).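 Note: series mostly up to about 77 µM; lower secreted reporter signal means inhibitor of ER calcium depletion; nearly all actives have a fitted effect of over 40% in size.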 The procedure, abridged: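 qHTS in SH-SY5Y reporter cells: 16 h compound pretreatment, 4 h thapsigargin, then secreted Gaussia luciferase measured by luminescence.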
Assay [19] can be described thus: Vero-766 cells viability qHTS against the NCATS CANVASS Library: Counterscreen for Zika virus inhibition assay (AID 1347394). The procedure, abridged: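 This cytotoxicity counterscreen uses African green monkey Vero 766 cells in the absence of Zika virus. Compounds are incubated with cells for 72 h, and ATP-based luminescence reports viability.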
Assay [20] in a line: Redox Reaction Profiling qHTS: Assay Interference Panel against the NCATS CANVASS Library (AID 1347401). The procedure, abridged:
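Quantitative HTS over an 11-point series was run in HEPES pH 7.3 with 50 mM NaCl, 200 uM DTT and 5 uM resazurin. Initial and 15-min resorufin fluorescence readings were taken.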

A number with no mark means an inactive call. Inconclusive results are not listed. The source made the active and inactive calls. Calls come from the whole dose curve; as a rule, active = well fitted curve in the direction sought with a large enough effect; inconclusive = small, poorly fitted or top-dose-only effect, or another doubt; inactive = no such curve, though single readings can be large; an effect the other way counts as inactive or inconclusive.

For the compound `C[C@@]12CCC[C@@](C)(C(=O)O)[C@H]1CC[C@@]13C[C@@H](CC[C@H]12)[C@](C)(O)C3`, the Potency entry in [1], in [2], in assay [3], in assay [4], in assay [5] and in assay [6] was “inactive” each time. Further, the Potency result in assay [7], in assay [8], in assay [9], in [10], in assay [11] and in [12] was “inactive” throughout. For the same compound, the Potency entry in [13], in assay [15], in [17], in assay [18], in assay [19] and in assay [20] was “inactive” throughout. Further, the call in assay [14] and in assay [16] was inactive.
For the compound `C/C=C/[C@H]1[C@H]2C(=O)c3c(O)c(C)c(O)c(C)c3[C@]1(C(=O)O)C(=O)C=C2C`, the Potency result in assay [1], in [2], in [3], in assay [4], in assay [5] and in assay [6] was “inactive” each time. In addition, the Potency result in [7], in assay [8], in assay [10], in assay [11], in assay [12] and in assay [13] was “inactive” throughout. The Potency entry in assay [15], in assay [17], in assay [18], in assay [19] and in assay [20] was “inactive” each time. The compound was called inactive in assay [14] and in assay [16].
Turning to `O=c1cc(-c2ccc(O)cc2)oc2cc(O)c([C@@H]3OC(CO)[C@H](O)[C@@H](O)[C@H]3O)c(O)c12` (some centres undefined), the Potency entry in assay [1], in [2], in assay [3], in assay [4], in assay [5] and in [6] was “inactive” throughout. For the same compound, the Potency entry in assay [7], in assay [8], in assay [9], in assay [10], in [11] and in [12] was “inactive” in each case. Also, the Potency entry in assay [13], in [15], in assay [17], in assay [18], in [19] and in assay [20] was “inactive” throughout. In addition, in [14], the call was inactive.
Turning to `C=C1C[C@]23C=CC(=O)[C@@](C)(CCCC(C)C(=O)N[C@@H](CO)C(=O)O)[C@@H]2C[C@@H]1CC3` (some centres undefined), the Potency result in [1], in assay [2], in assay [3], in [4], in assay [6] and in assay [7] was “inactive” each time. Moreover, the Potency result in [8], in assay [9], in assay [10], in assay [11], in assay [12] and in assay [13] was “inactive” each time. Besides, the Potency result in assay [15], in assay [17], in assay [18], in assay [19] and in assay [20] was “inactive” in each case. The compound was called inactive in [14] and in assay [16].
In the case of `C[C@@]12CCC[C@@](C)(C(=O)OP(=O)(O)OC[C@H]3O[C@@H](n4cnc5c(N)ncnc54)[C@H](O)[C@@H]3O)[C@H]1C[C@@H](O)[C@@]13C[C@@H](CC[C@@H]21)[C@](C)(O)C3`, the Potency result in assay [1], in assay [2], in [3], in assay [4], in assay [5] and in [6] was “inactive” in each case. Also, the Potency result in [7], in assay [9], in assay [17], in assay [18] and in assay [19] was “inactive” throughout. For the same compound, the Potency in [13] was 14.8 µM (active). Further, the compound was classed as inactive in [16].
In the case of `CN1C(=O)C(=O)N2C(=C[C@]3(c4c[nH]c5ccccc45)c4ccccc4N[C@H]23)C1=O`, the Potency entry in [1], in assay [2], in [3], in assay [4], in [5] and in assay [6] was “inactive” throughout. The Potency entry in [7], in assay [8], in assay [10], in assay [12], in [13] and in assay [15] was “inactive” throughout. In addition, the Potency entry in assay [17], in assay [18], in [19] and in [20] was “inactive” throughout. Also, the call in [14] and in assay [16] was inactive.
Regarding `CO[C@@H](C[C@@H](C)[C@@H](O)/C=C/C=C/CNC(=O)C(C)(C)[C@H](O)\C(C)=C/C=C\C=C\Cc1cnco1)[C@]1(O)[C@@H](C)C(=O)N(C)[C@@]12COC2=O`, the Potency result in assay [1], in assay [2], in [3], in [4], in assay [5] and in [6] was “inactive” each time. Moreover, the Potency result in assay [7], in assay [8], in assay [9], in [10], in assay [12] and in assay [13] was “inactive” throughout. The Potency result in assay [15], in assay [17], in assay [18], in assay [19] and in [20] was “inactive” each time. The outcome in [14] and in assay [16] was inactive.
Consider `C=C[C@]1(C)CC[C@@H]([C@H](C)C(=O)/C=C/C(C)(C)O)O1`, for which the Potency entry in assay [1], in assay [3], in assay [4], in assay [5], in assay [6] and in assay [8] was “inactive” each time. Besides, the Potency entry in assay [9], in [11], in [12], in assay [15], in [17] and in [19] was “inactive” in each case. For the same compound, in [20], the Potency entry is “inactive”. Besides, the compound was called inactive in assay [14].
As for `C=CC(C)(C)C(=O)[C@@H](C)[C@@H]1CC[C@@](C)(C=C)O1`, the Potency result in assay [1], in assay [2], in assay [3], in assay [4], in assay [5] and in assay [6] was “inactive” throughout. The Potency entry in [7], in assay [8], in [9], in assay [10], in assay [11] and in assay [13] was “inactive” each time. The Potency entry in [15], in [17], in assay [18], in [19] and in assay [20] was “inactive” throughout. Besides, the outcome in assay [14] and in [16] was inactive.
With `CC(C)=CCCC(C)(O)[C@H]1CC=C(C)C(O)C1` (some centres undefined), the Potency entry in [1], in assay [2], in assay [3], in [4], in assay [5] and in assay [6] was “inactive” each time. In addition, the Potency entry in [7], in assay [8], in [10], in assay [12], in assay [13] and in [15] was “inactive” throughout. Moreover, the Potency entry in assay [17], in assay [18], in assay [19] and in [20] was “inactive” each time. Also, the compound was classed as inactive in assay [14].
For `COC(=O)[C@@]12Oc3cccc(O)c3C(O)=C1C(=O)C[C@H](C)[C@H]2O`, the Potency result in [1], in assay [2], in assay [3], in [4], in assay [5] and in [6] was “inactive” throughout. Further, the Potency entry in assay [7], in assay [8], in [9], in [10], in assay [11] and in [13] was “inactive” throughout. In addition, the Potency entry in [15], in [17], in [19] and in assay [20] was “inactive” throughout. For the same compound, the compound was classed as inactive in [16].
